# Results filed as inconclusive are left out. The source made the active and inactive calls. Unless noted, how the calls were made is not given here.
# Columns and labels:
# [1] = growth inhibition of DIPG glioma cells, dose response, cell-based, SU-DIPG-XVII, MIPE5.0, CellTiter-Glo, qHTS (AID 1347060; cut-off not given, nearly all actives have AC50 up to about 26 µM;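 on AC50: cells exposed to compound for 48 hours before viability readout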); settings: SU-DIPG-XVII viability, CellTiter-Glo ATP luminescence
# [2] = growth inhibition of DIPG glioma cells, dose response, cell-based, SU-DIPG-XIII, MIPE4.0, CellTiter-Glo, qHTS (AID 1347061; cut-off not given, nearly all actives have AC50 up to about 37 µM;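 further: cells exposed to compound for 48 hours before readout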); settings: SU-DIPG-XIII viability, CellTiter-Glo ATP luminescence
# [3] = growth inhibition of DIPG glioma cells, dose response, cell-based, JHH-DIPG-1, MIPE4.0, CellTiter-Glo, qHTS (AID 1347062; cut-off not given, nearly all actives have AC50 up to about 27 µM); settings: JHH-DIPG-1 viability, CellTiter-Glo ATP luminescence
# [4] = growth inhibition of DIPG glioma cells, dose response, cell-based, SU-DIPG-IV, MIPE4.0, CellTiter-Glo, qHTS (AID 1347063; cut-off not given, nearly all actives have AC50 up to about 30 µM;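 further: compound exposure lasted 48 hours before the viability readout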); settings: SU-DIPG-IV viability, CellTiter-Glo ATP luminescence
# [5] = growth inhibition of DIPG glioma cells, dose response, cell-based, SU-DIPG-XIII, MIPE5.0, CellTiter-Glo, qHTS (AID 1347064; cut-off not given, nearly all actives have AC50 up to about 23 µM); settings: SU-DIPG-XIII viability, CellTiter-Glo ATP luminescence
# [6] = viability loss in pontine glioma line – cell-based, SU-DIPG-XXV, MIPE5.0, CellTiter-Glo, qHTS, dose response (AID 1347065; cut-off not given, nearly all actives have AC50 up to about 26 µM;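 further: cells exposed to compound for 48 hours before ATP readout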); settings: CellTiter-Glo ATP luminescence
# [7] = SU-DIPG-VI glioma cell viability, MIPE4.0 library, CellTiter-Glo luminescence, qHTS (AID 1347066; cut-off not given, nearly all actives have AC50 up to about 30 µM;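 further: cells exposed to compound for 48 hours before readout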); settings: CellTiter-Glo ATP luminescence
# [8] = JHH-DIPG-1 glioma cell viability, MIPE5.0 library, CellTiter-Glo luminescence, qHTS (AID 1347067; cut-off not given, nearly all actives have AC50 up to about 26 µM;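 further: cells exposed to compound for 48 hours before readout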); settings: JHH-DIPG-1 glioma viability, CellTiter-Glo ATP luminescence
# [9] = SU-DIPG-XXV glioma cell viability, MIPE5.0 library, qHTS (AID 1347068; cut-off not given, nearly all actives have IC50 up to about 30 µM)
# [10] = target: Mitogen-activated protein kinase 7 (Homo sapiens) (UniProt Q13164); experiment: ERK5 transactivation activators in reporter cells, primary screen, cell-based, HTS (AID 1508626;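 active means luciferase signal above three times the same-plate solvent-only control wells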;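 further: luciferase driven by Gal4-ERK5 fusion binding five Gal4 sites before minimal TATA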); settings: HeLa Gal4-ERK5 transactivation, 18 h, at 5 µM, stronger effect = higher value
# Chain of Mitogen-activated protein kinase 7 (Homo sapiens) (Q13164 whole entry, looked up, the tested form may be a part): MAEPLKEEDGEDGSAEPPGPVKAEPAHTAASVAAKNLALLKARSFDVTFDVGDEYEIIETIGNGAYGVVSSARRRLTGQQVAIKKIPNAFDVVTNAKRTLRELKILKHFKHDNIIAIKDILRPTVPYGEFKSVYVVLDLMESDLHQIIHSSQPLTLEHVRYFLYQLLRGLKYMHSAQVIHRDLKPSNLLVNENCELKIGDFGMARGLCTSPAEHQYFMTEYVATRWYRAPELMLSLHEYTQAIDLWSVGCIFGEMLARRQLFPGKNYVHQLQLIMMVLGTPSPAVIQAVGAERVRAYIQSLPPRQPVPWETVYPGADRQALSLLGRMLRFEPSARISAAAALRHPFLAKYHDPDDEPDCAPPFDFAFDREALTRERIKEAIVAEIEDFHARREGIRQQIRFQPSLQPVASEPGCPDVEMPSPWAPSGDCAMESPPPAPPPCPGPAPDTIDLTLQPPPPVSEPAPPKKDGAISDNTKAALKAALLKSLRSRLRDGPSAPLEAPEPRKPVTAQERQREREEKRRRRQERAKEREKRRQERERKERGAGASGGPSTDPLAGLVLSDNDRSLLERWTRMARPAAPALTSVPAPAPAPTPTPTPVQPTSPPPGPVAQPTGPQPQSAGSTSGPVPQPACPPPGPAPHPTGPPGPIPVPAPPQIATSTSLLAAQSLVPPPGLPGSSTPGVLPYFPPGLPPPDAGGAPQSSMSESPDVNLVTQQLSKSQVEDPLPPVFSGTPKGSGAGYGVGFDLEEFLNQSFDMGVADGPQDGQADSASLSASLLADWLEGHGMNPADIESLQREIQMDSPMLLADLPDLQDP
# [11] = phospholipid biosynthesis inhibitors in animal cells, primary screen, cell-based, LOPAC library, screen 4 (AID 1347384); settings: phospholipid biosynthesis inhibition screen, at 10 µM
# [12] = LFS_MB_P medulloblastoma growth inhibition, cell-based, chromothripsis tumors, cisplatin or BGB combos (AID 1671449; in the data active means inhibition above about 80%;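 further: cells exposed for 96 hours; 0% = vehicle DMSO and 100% = killing by high DMSO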); settings: LFS_MB_P medulloblastoma cells
# [13] = HDN33 neuroblastoma growth inhibition, cell-based, chromothripsis tumors, cisplatin or BGB combos (AID 1671450; in the data active means inhibition above about 80%;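 further: cells exposed to compound for four days; 0% = vehicle DMSO and 100% = cell killing by high DMSO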); settings: HDN33 neuroblastoma cells, stronger effect = higher value
# [14] = ICB984 medulloblastoma cell growth inhibition, synergistic combos for chromothripsis tumors, cisplatin or BGB combos (AID 1671451); settings: ICB984 medulloblastoma cells, drug combinations, stronger effect = higher value;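 further: cells exposed for 96 hours before readout; 0% = vehicle DMSO and 100% = killing by high DMSO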
# [15] = HTB85 osteosarcoma cell growth inhibition, synergistic combos for chromothripsis tumors, BGB or cisplatin IC20 combos (AID 1671453; in the data active means inhibition above about 80%;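 further: cells exposed for 96 hours before readout; 0% = vehicle DMSO and 100% = high DMSO killing control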); settings: HTB85 osteosarcoma cells, drug combinations, stronger effect = higher value
# [16] = MDA-MB-436 breast carcinoma cell growth inhibition, synergistic combos for chromothripsis tumors, BGB or cisplatin combos (AID 1671458); settings: MDA-MB-436 breast carcinoma growth inhibition, drug combinations, stronger effect = higher value;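 further: cells exposed for 96 hours; 0% = vehicle DMSO and 100% = killing by high DMSO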
# [17] = growth inhibition of BT084 medulloblastoma cells, cell-based, ICGC_MB145, cisplatin and BGB IC40 combos (AID 1671461; in the data active means inhibition above about 80%;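 further: cells exposed to drugs for 96 hours; 0% = vehicle DMSO and 100% = high DMSO full killing control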); settings: drug combinations, stronger effect = higher value
# [18] = circadian clock period modulators, cell-based, LOPAC library, luminescence reporter (AID 2774); settings: circadian reporter cells, at 7 µM, actives lie on both sides;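 further: values are relative to mean of DMSO wells on each plate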
# [19] = test system: Aerobactin synthetase IucA (Klebsiella pneumoniae); experiment: IucA aerobactin synthetase inhibitors, biochemical, Tocris library, absorbance (AID 1345561); settings: purified IucA enzyme assay, absorbance (OD) read-out; stronger effect = lower value;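 tested at 8 µM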;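 further: 100% = enzyme without compound and 0% = no enzyme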
# [20] = target: ATP-dependent translocase ABCB1 (Homo sapiens) (UniProt P08183); experiment: MDR1 (ABCB1) efflux transporter inhibition, cell-based (AID 377; in the data active means fluorescence slope change above about 50%); settings: MDR1-expressing cells, fluorescent substrate accumulation slope; stronger effect = higher value; concentration not given here
# Chain of ATP-dependent translocase ABCB1 (Homo sapiens) (P08183 whole entry, looked up): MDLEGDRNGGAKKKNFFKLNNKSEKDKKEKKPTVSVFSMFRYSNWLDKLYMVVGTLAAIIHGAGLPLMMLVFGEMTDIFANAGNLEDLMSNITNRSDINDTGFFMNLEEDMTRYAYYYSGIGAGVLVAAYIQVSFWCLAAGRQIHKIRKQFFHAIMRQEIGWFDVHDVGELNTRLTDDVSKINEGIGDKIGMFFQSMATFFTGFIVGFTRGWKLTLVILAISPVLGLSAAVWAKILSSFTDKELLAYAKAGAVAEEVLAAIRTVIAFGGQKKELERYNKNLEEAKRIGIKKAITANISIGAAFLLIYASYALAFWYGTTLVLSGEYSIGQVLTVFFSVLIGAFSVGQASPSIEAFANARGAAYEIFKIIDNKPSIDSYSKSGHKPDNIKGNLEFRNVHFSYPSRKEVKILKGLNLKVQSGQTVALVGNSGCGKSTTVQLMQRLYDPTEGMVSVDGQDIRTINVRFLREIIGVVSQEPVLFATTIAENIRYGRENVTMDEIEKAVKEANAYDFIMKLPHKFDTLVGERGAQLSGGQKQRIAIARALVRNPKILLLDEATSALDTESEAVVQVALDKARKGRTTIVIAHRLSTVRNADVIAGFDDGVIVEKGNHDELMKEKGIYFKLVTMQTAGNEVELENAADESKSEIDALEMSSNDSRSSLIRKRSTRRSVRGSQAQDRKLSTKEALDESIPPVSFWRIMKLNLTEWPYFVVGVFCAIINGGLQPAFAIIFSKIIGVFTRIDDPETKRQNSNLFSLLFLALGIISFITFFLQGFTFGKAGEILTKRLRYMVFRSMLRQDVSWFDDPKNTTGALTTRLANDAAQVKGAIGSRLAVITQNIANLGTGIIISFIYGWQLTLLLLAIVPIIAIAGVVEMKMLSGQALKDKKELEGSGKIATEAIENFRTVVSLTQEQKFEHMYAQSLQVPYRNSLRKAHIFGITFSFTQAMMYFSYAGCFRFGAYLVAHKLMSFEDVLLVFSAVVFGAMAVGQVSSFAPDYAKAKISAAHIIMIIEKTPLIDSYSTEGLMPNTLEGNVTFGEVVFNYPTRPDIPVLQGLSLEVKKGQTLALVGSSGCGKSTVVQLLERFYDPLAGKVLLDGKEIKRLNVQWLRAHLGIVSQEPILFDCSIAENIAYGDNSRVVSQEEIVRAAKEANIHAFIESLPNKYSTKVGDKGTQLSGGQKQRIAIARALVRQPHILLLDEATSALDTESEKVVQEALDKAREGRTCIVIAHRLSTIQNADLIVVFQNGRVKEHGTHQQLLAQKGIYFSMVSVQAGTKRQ
compound,measurement,setting,value
CCCC[N+]1(C)[C@@H]2CC(OC(=O)[C@H](CO)c3ccccc3)C[C@H]1[C@@H]1O[C@@H]12 (some centres not stated),outcome,[1],inactive
same,outcome,[2],inactive
same,outcome,[3],inactive
same,outcome,[4],inactive
same,outcome,[5],inactive
same,outcome,[6],inactive
same,outcome,[7],inactive
same,outcome,[8],inactive
same,outcome,[9],inactive
COP(=O)(OC)OC=C(Cl)Cl,luciferase signal,[10],84 AU (inactive)
Cn1c(CCCC(=O)O)nc2cc(N(CCCl)CCCl)ccc21,AC50,[1],20.9 µM (active)
same,outcome,[5],inactive
same,outcome,[6],inactive
same,outcome,[7],inactive
same,outcome,[9],inactive
same,outcome,[11],inactive
same,inhibition,"[12]; at 0.5 µM, stronger effect = higher value",-19.5% (inactive)
same,inhibition,"[12]; measured here: combination with BGB IC20, at 0.005 µM",-18.2%
same,inhibition,"[12]; measured here: combination with BGB IC40, at 0.005 µM",-30.6%
same,inhibition,"[12]; measured here: combination with BGB IC40, at 0.05 µM",-11.9%
same,inhibition,"[12]; measured here: combination with cisplatin, at 0.5 µM, stronger effect = higher value",-29.9%
same,inhibition,"[12]; measured here: combination with cisplatin, at 5 µM, stronger effect = higher value",-14.2%
same,inhibition,"[13]; BGB combo, at 5 µM",-27.8%
same,inhibition,[13]; at 0.5 µM,-43.6% (inactive)
same,inhibition,"[13]; cisplatin combo, at 5 µM",-18.8%
same,inhibition,"[13]; measured here: with BGB IC20 combination, at 0.5 µM",-46.1%
same,inhibition,"[13]; measured here: with cisplatin IC20 combination, at 0.5 µM",-39.8%
same,inhibition,"[13]; single agent, at 5 µM",-57.4%
same,inhibition,"[14]; BGB IC20 combo, at 0.005 µM",6.09%
same,inhibition,"[14]; BGB IC40 combo, at 0.005 µM",-55.7%
same,inhibition,"[14]; BGB IC40 combo, at 0.05 µM",-19.6%
same,inhibition,[14]; at 0.5 µM,-15.5% (inactive)
same,inhibition,"[14]; cisplatin combo, at 0.05 µM",-19.6%
same,inhibition,"[14]; cisplatin combo, at 0.5 µM",-24.4%
same,inhibition,"[14]; cisplatin combo, at 5 µM",-46.7%
same,inhibition,"[14]; measured here: 5 uM single agent, at 5 µM",-9.28%
same,inhibition,[15]; at 0.5 µM,-34.4% (inactive)
same,inhibition,"[15]; measured here: with BGB IC20, at 0.5 µM",-54.6%
same,inhibition,"[15]; measured here: with BGB IC20, at 5 µM",-12.9%
same,inhibition,"[15]; measured here: with cisplatin IC20, at 0.5 µM",-48.5%
same,inhibition,"[15]; measured here: with cisplatin IC20, at 5 µM",-38%
same,inhibition,"[15]; single agent, at 5 µM",-20%
same,inhibition,[16]; at 0.5 µM,-25.9% (inactive)
same,inhibition,"[16]; measured here: BGB combination, at 0.5 µM",-33%
same,inhibition,"[16]; measured here: BGB combination, at 5 µM",-23.4%
same,inhibition,"[16]; measured here: cisplatin combination, at 0.5 µM",-31%
same,inhibition,"[16]; measured here: cisplatin combination, at 5 µM",-8.45%
same,inhibition,[17]; at 0.5 µM,-12.4% (inactive)
same,inhibition,"[17]; cisplatin combination, at 0.5 µM",-15.3%
same,inhibition,"[17]; cisplatin combination, at 5 µM",-29.8%
same,inhibition,"[17]; measured here: BGB IC40 combination 0.05 uM, at 0.05 µM",-6.48%
same,inhibition,"[17]; single agent, at 5 µM",-11.8%
C[N+]1(C)[C@@H]2CC[C@H]1CC(OC(=O)C(CO)c1ccccc1)C2 (some centres not stated),luciferase signal,[10],60 AU (inactive)
O=C1NCN(c2ccccc2)C12CCN(CC1COc3ccccc3O1)CC2 (configuration not stated),period change,[18],0.005 h (inactive)
same,remaining activity,[19],104% (inactive)
CCOC(=O)CC(SP(=S)(OC)OC)C(=O)OCC (configuration not stated),luciferase signal,[10],52 AU (inactive)
CC[N+](CC)(CC)CC,period change,[18],0.115 h (inactive)
NCC1(CC(=O)O)CCCCC1,fluorescence slope change,[20],23.2% (inactive)
same,period change,[18],-0.07 h (inactive)
same,outcome,[1],inactive
same,outcome,[2],inactive
same,outcome,[3],inactive
same,outcome,[4],inactive
same,outcome,[5],inactive
same,outcome,[6],inactive
same,outcome,[7],inactive
same,outcome,[9],inactive
same,outcome,[11],inactive
same,luciferase signal,[10],76 AU (inactive)
CCCCC/C=C\C/C=C\C/C=C\C/C=C\CCCC(=O)NCC(=O)O,period change,[18],0.15 h (inactive)
C=CCN1C[C@H](C)N([C@H](c2ccc(C(=O)N(CC)CC)cc2)c2cccc(OC)c2)C[C@H]1C,remaining activity,[19],118% (inactive)
C[C@]12CC[C@H](O)CC1=CC[C@@H]1[C@@H]2CC[C@]2(C)C(=O)CC[C@@H]12,period change,[18],-0.175 h (inactive)
same,outcome,[1],inactive
same,outcome,[2],inactive
same,outcome,[3],inactive
same,outcome,[4],inactive
same,outcome,[5],inactive
same,outcome,[6],inactive
same,outcome,[7],inactive
same,outcome,[8],inactive
same,outcome,[9],inactive
same,luciferase signal,[10],48 AU (inactive)

# Reference: PubChem BioAssay
